Assay [1] can be described thus: NCI Yeast Anticancer Drug Screen. Data for the rad50 strain (AID 155).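 Note: 0% = growth of vehicle-only cultures of the same strain.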 To be noted: S. cerevisiae rad50 strain growth inhibition, stronger effect = higher value. The essentials: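 Readout: growth inhibition relative to vehicle-treated cultures. Compound exposure was carried out in a genetically defined yeast strain deficient in DNA damage repair.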
The nature of assay [2]: NCI Yeast Anticancer Drug Screen. Data for the mec2-1 strain (AID 157). To be noted: S. cerevisiae mec2-1 strain, stronger effect = higher value. The procedure, abridged: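 Readout is yeast growth inhibition, normalised to vehicle-treated controls, in the mec2-1 strain exposed to compound.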
The nature of assay [3]: NCI Yeast Anticancer Drug Screen. Data for the sgs1 mgt1 strain (AID 161).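 Note: 0% = growth of cultures given vehicle only.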 The conditions noted are these: S. cerevisiae sgs1 mgt1 strain, stronger effect = higher value. The procedure, abridged:
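Yeast cells carrying a defined DNA-repair defect were exposed to test compounds. Growth inhibition was measured relative to vehicle-treated controls.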

Assay [4] is described as follows: NCI Yeast Anticancer Drug Screen. Data for the cln2 rad14 strain (AID 165).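 Note: 0% = growth equal to vehicle treated cultures.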 The conditions noted are these: S. cerevisiae cln2 rad14 strain, stronger effect = higher value. The essentials:
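Relative to vehicle controls, growth inhibition of compound-treated cln2 rad14 yeast was recorded.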

A short description of assay [5]: NCI Yeast Anticancer Drug Screen. Data for the bub3 strain (AID 167). The conditions noted are these: S. cerevisiae bub3 mutant strain, stronger effect = higher value. The procedure, abridged: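 Readout: yeast growth inhibition, expressed relative to vehicle-only wells. The test organism is a mutant strain from a panel with lesions in DNA repair or checkpoint genes.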
A short description of assay [6]: NCI Yeast Anticancer Drug Screen. Data for the mlh1 rad18 strain (AID 175). To be noted: S. cerevisiae mlh1 rad18 strain growth inhibition, stronger effect = higher value. The procedure, abridged:
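Test agents were incubated with a yeast strain of defined genotype (DNA damage repair defect). Inhibition of growth was derived by comparison with vehicle-exposed cultures.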

The mark [7] stands for this setting: at 5.0 µM (retest, dose inferred, filed as 0.5).
[8] abbreviates: at 50.0 µM (retest, dose inferred, filed as 5.0).

Structures are written as SMILES. About 79,000 compounds went through this panel and 15% of them were active in at least one assay; those are over-represented in the sample as a whole. A number with no mark means an inactive call. Active and inactive are the calls of the source. Cut-off read from the data, not from the text of the source: active = growth inhibition above about 70%; inactive = the rest.

In the case of `Cc1ccc(S(=O)(=O)N/N=C2\CC(C)OC3=C2CCCCCC3)cc1` (stereo not given), the growth inhibition in assay [1] (setting [7]) was 13%; in assay [1] (setting [8]), 95% (active); in assay [1] (at 50.0 µM) it was 75.5% (active); in assay [2] (setting [7]), 0%; in assay [2] (setting [8]) it was 94% (active); in assay [2] (at 50.0 µM) it was 79.3% (active). For the same compound, the growth inhibition in assay [3] (setting [7]) was 1%; in assay [3] (setting [8]), 93% (active); in assay [3] (at 50.0 µM), 61.1%; in assay [4] (setting [7]), -3%; in assay [4] (setting [8]), 92% (active); in assay [4] (at 50.0 µM), 77.5% (active). Also, the growth inhibition was 1% in assay [5] (setting [7]); 95% (active) in assay [5] (setting [8]); 75.6% (active) in assay [5] (at 50.0 µM); 31% in assay [6] (setting [7]); 95% (active) in assay [6] (setting [8]); 67.8% in assay [6] (at 50.0 µM).
As for `CCC#CC(O)(C(=O)OCC)C1CCCC1` (stereo not given), the growth inhibition in assay [1] (setting [7]) is -148%; in assay [1] (setting [8]), -161%; in assay [1] (at 50.0 µM), -1.05%; in assay [2] (setting [7]) it was -50%; in assay [2] (setting [8]) it was -51%; in assay [2] (at 50.0 µM), 13.5%. The growth inhibition in assay [3] (setting [7]) was -59%; in assay [3] (setting [8]), -64%; in assay [3] (at 50.0 µM), -0.35%; in assay [4] (setting [7]), -57%; in assay [4] (setting [8]), -59%; in assay [4] (at 50.0 µM) it was 33.5%. The growth inhibition in assay [5] (setting [7]) was -67%; in assay [5] (setting [8]), -85%; in assay [5] (at 50.0 µM), 18.4%; in assay [6] (setting [7]), -115%; in assay [6] (setting [8]), -115%; in assay [6] (at 50.0 µM), 7.9%.
For the compound `Cc1cc2nc3ccc(N)cc3oc-2cc1=[N+](C)C`, the growth inhibition in assay [1] (setting [7]) is 6%; in assay [1] (setting [8]), 95% (active); in assay [1] (at 50.0 µM) it was 95.6% (active); in assay [2] (setting [7]), 14%; in assay [2] (setting [8]), 96% (active); in assay [2] (at 50.0 µM), 92.8% (active). Moreover, the growth inhibition in assay [3] (setting [7]) is -9%; in assay [3] (setting [8]) it was 91% (active); in assay [3] (at 50.0 µM) it was 74% (active); in assay [4] (setting [7]) it was -12%; in assay [4] (setting [8]), 93% (active); in assay [4] (at 50.0 µM) it was 81.5% (active). In addition, the growth inhibition was -8% in assay [5] (setting [7]); 94% (active) in assay [5] (setting [8]); 78.2% (active) in assay [5] (at 50.0 µM); 7% in assay [6] (setting [7]); 92% (active) in assay [6] (setting [8]); 3.8% in assay [6] (at 50.0 µM).
In the case of `CC(C)c1ccc2c(c1)CCC1C(C)(CN)CCCC21C` (stereo not given), the growth inhibition was 27% in assay [1] (setting [7]); 100% (active) in assay [1] (setting [8]); 99.2% (active) in assay [1] (at 50.0 µM); 0% in assay [2] (setting [7]); 100% (active) in assay [2] (setting [8]); 99.6% (active) in assay [2] (at 50.0 µM). For the same compound, the growth inhibition in assay [3] (setting [7]) was 35%; in assay [3] (setting [8]), 100% (active); in assay [3] (at 50.0 µM), 99.5% (active); in assay [4] (setting [7]) it was -6%; in assay [4] (setting [8]) it was 99% (active); in assay [4] (at 50.0 µM) it was 98.7% (active). Further, the growth inhibition is 10% in assay [5] (setting [7]); 100% (active) in assay [5] (setting [8]); 99.3% (active) in assay [5] (at 50.0 µM); 32% in assay [6] (setting [7]); 100% (active) in assay [6] (setting [8]); 99.1% (active) in assay [6] (at 50.0 µM).
For the compound `Nc1[nH]cnc(=S)c1NC=O`, the growth inhibition in assay [1] (setting [7]) is -1%; in assay [1] (setting [8]), -4%; in assay [1] (at 50.0 µM) it was 13.9%; in assay [2] (setting [7]), -1%; in assay [2] (setting [8]) it was -5%; in assay [2] (at 50.0 µM), 2.8%. In addition, the growth inhibition in assay [3] (setting [7]) is -2%; in assay [3] (setting [8]), -5%; in assay [3] (at 50.0 µM), 35%; in assay [4] (setting [7]), -4%; in assay [4] (setting [8]), -5%; in assay [4] (at 50.0 µM), 0.4%. Moreover, the growth inhibition was 0% in assay [5] (setting [7]); -3% in assay [5] (setting [8]); 42.3% in assay [5] (at 50.0 µM); -3% in assay [6] (setting [7]); -3% in assay [6] (setting [8]); -1.9% in assay [6] (at 50.0 µM).
Consider `CCOC(=S)SSC(=S)NCCNC(=S)SSC(=S)OCC`, for which the growth inhibition is 9% in assay [1] (setting [7]); 40% in assay [1] (setting [8]); 70.7% (active) in assay [1] (at 50.0 µM); 4% in assay [2] (setting [7]); 72% (active) in assay [2] (setting [8]); 36.5% in assay [2] (at 50.0 µM). Moreover, the growth inhibition in assay [3] (setting [7]) is 13%; in assay [3] (setting [8]) it was 86% (active); in assay [3] (at 50.0 µM) it was 79.8% (active); in assay [4] (setting [7]), -1%; in assay [4] (setting [8]), 30%; in assay [4] (at 50.0 µM), 73.1% (active). In addition, the growth inhibition in assay [5] (setting [7]) is 4%; in assay [5] (setting [8]) it was 91% (active); in assay [5] (at 50.0 µM), 2.55%; in assay [6] (setting [7]), 11%; in assay [6] (setting [8]), 78% (active); in assay [6] (at 50.0 µM) it was 76.4% (active).
Take `COc1cc2c[n+](C)c3c4ccccc4ccc3c2cc1OC` (tested in a mixture with another compound): the growth inhibition in assay [1] (setting [7]) is 27%; in assay [1] (setting [8]) it was 87% (active); in assay [1] (at 50.0 µM), 38%; in assay [2] (setting [7]), 24%; in assay [2] (setting [8]), 54%; in assay [2] (at 50.0 µM), 8.85%. For the same compound, the growth inhibition in assay [3] (setting [7]) is 24%; in assay [3] (setting [8]) it was 90% (active); in assay [3] (at 50.0 µM), 7.1%; in assay [4] (setting [7]) it was 21%; in assay [4] (setting [8]), 69%; in assay [4] (at 50.0 µM), 9.7%. Further, the growth inhibition is 27% in assay [5] (setting [7]); 81% (active) in assay [5] (setting [8]); 17.9% in assay [5] (at 50.0 µM); 35% in assay [6] (setting [7]); 77% (active) in assay [6] (setting [8]); -18.6% in assay [6] (at 50.0 µM).
As to `S=c1nc(/C=C/c2ccc(Cl)c(Cl)c2)[nH][nH]1`, the growth inhibition was 29% in assay [1] (setting [7]); 68% in assay [1] (setting [8]); 79.5% (active) in assay [1] (at 50.0 µM); 28% in assay [2] (setting [7]); 51% in assay [2] (setting [8]); 44.8% in assay [2] (at 50.0 µM). Moreover, the growth inhibition in assay [3] (setting [7]) is 27%; in assay [3] (setting [8]) it was 51%; in assay [3] (at 50.0 µM) it was 65.2%; in assay [4] (setting [7]), 31%; in assay [4] (setting [8]), 42%; in assay [4] (at 50.0 µM) it was 65%. The growth inhibition was 33% in assay [5] (setting [7]); 67% in assay [5] (setting [8]); 83.7% (active) in assay [5] (at 50.0 µM); 39% in assay [6] (setting [7]); 71% (active) in assay [6] (setting [8]); 22.6% in assay [6] (at 50.0 µM).
As for `C/C(=N\N(C)C(=S)Nc1ccccc1)c1ccccn1`, the growth inhibition in assay [1] (setting [7]) is -2%; in assay [1] (setting [8]) it was 11%; in assay [1] (at 50.0 µM), 93.5% (active); in assay [2] (setting [7]) it was -4%; in assay [2] (setting [8]), 9%; in assay [2] (at 50.0 µM), 63.2%. In addition, the growth inhibition is -6% in assay [3] (setting [7]); 22% in assay [3] (setting [8]); 71.7% (active) in assay [3] (at 50.0 µM); -5% in assay [4] (setting [7]); -18% in assay [4] (setting [8]); 54.9% in assay [4] (at 50.0 µM). Also, the growth inhibition is -12% in assay [5] (setting [7]); 36% in assay [5] (setting [8]); 82% (active) in assay [5] (at 50.0 µM); -10% in assay [6] (setting [7]); 65% in assay [6] (setting [8]); 61.8% in assay [6] (at 50.0 µM).
With `CCCCCCCCCCOC(=O)c1cc[n+](C)cc1`, the growth inhibition in assay [1] (setting [7]) is -4%; in assay [1] (setting [8]), -5%; in assay [1] (at 50.0 µM) it was 13.8%; in assay [2] (setting [7]), 7%; in assay [2] (setting [8]), 6%; in assay [2] (at 50.0 µM), 9.5%. Besides, the growth inhibition in assay [3] (setting [7]) is -5%; in assay [3] (setting [8]) it was 0%; in assay [3] (at 50.0 µM) it was -1.75%; in assay [4] (setting [7]) it was -3%; in assay [4] (setting [8]), -4%; in assay [4] (at 50.0 µM), 46.1%. Besides, the growth inhibition in assay [5] (setting [7]) was -5%; in assay [5] (setting [8]), -6%; in assay [5] (at 50.0 µM) it was -0.65%; in assay [6] (setting [7]), -2%; in assay [6] (setting [8]), -1%; in assay [6] (at 50.0 µM), -18.9%.

Source of the values: PubChem BioAssay (NCI).
